Results published in the supplement of paper PMC13380429.

Tested on: Vero E6 infected with SARS-CoV-2
Test: inhibition of SARS-CoV-2 cytopathic effect; higher = more antiviral protection, active = above 15
Conditions: 48 h

Measured: inhibition of SARS-CoV-2 cytopathic effect

O=C(Oc1cc(S(=O)(=O)c2ccccc2)ccc1[N+](=O)[O-])c1ccc(Cl)cc1
inactive: 1 nM 0.83% | 8.33 nM 0.6% | 100 nM -2.99% | 833.33 nM -0.23% | 10000 nM -0.09%

CC(C)(C)Sc1c(CC(C)(C)C(=O)O)n(Cc2ccc(Cl)cc2)c2ccc(OCc3ccc4ccccc4n3)cc12 [quiflapon]
inactive: 1 nM 1.81% | 8.33 nM 0.25% | 100 nM -1.43% | 833.33 nM 1.93% | 10000 nM 1.66%

O=C(/C=C\n1cnc(-c2cc(C(F)(F)F)cc(C(F)(F)F)c2)n1)NNc1cnccn1 [selinexor]
inactive: 1 nM -0.07% | 8.33 nM -3.07% | 100 nM -7.87% | 833.33 nM -8.61% | 10000 nM -8.85%

O=[N+]([O-])c1cccc2c(Br)n[nH]c12 [3-bromo-7-nitroindazole]
inactive: 1 nM 0.35% | 8.33 nM 2.23% | 100 nM 0.07% | 833.33 nM -3.48% | 10000 nM -0.25%

C[C@]12CC[C@@H]3c4ccc(O)cc4C[C@@H](CCCCCCCCC[S+]([O-])CCCC(F)(F)C(F)(F)F)[C@H]3[C@@H]1CC[C@@H]2O (stereo not given in full) [fulvestrant]
inactive: 1 nM -1.55% | 8.33 nM -1.22% | 100 nM 0.63% | 833.33 nM -0.23% | 10000 nM -0.95%

CCOC(=O)N1CSC[C@H]1C(=O)O [telmesteine]
inactive: 1 nM 1.96% | 8.33 nM 2.23% | 100 nM 2.74% | 833.33 nM 4.95% | 10000 nM -0.12%

Nc1nccc(-c2c(-c3ccc(F)cc3)ncn2C2CCCCC2)n1
inactive: 1 nM 3.7% | 8.33 nM 3.92% | 100 nM -2.24% | 833.33 nM -0.2% | 10000 nM 1.35%

Cc1ccc(NC(=O)C(C)C)cc1C1CCN(Cc2ccc(Oc3ccc(F)c(F)c3)cc2)CC1
inactive: 1 nM -0.1% | 8.33 nM -1.41% | 100 nM -2.07% | 833.33 nM -4.89% | 10000 nM -10.5%

Oc1cccc2cccnc12 [oxyquinoline]
inactive: 1 nM -1.21% | 8.33 nM -0.58% | 100 nM 0.04% | 833.33 nM 2.84% | 10000 nM -0.31%

N=C(N)Nc1ccc(Cl)cc1 [4-chlorophenylguanidine]
inactive: 1 nM 0.9% | 8.33 nM 1.22% | 100 nM 0.63% | 833.33 nM -0.99% | 10000 nM 0.95%

COc1ccc2nc(NC(=O)Nc3ccccc3)sc2c1 [frentizole]
inactive: 1 nM -3.36% | 8.33 nM 0.96% | 100 nM -1.31% | 833.33 nM -1.35% | 10000 nM 1.78%

CC[C@H](NC(=O)c1c(C)c(-c2ccccc2)nc2ccccc12)c1ccccc1
inactive: 1 nM 1.87% | 8.33 nM 4.53% | 100 nM 5.18% | 833.33 nM 3.05% | 10000 nM -2.21%

Nc1nc(NC2CC2)c2ncn([C@H]3C=C[C@@H](CO)C3)c2n1
inactive: 1 nM -0.53% | 8.33 nM -0.06% | 100 nM 0.24% | 833.33 nM 0.84% | 10000 nM 0.33%

CCOC(=O)CSCCC1NC(C(=O)O)CS1 (stereo not given) [letosteine]
inactive: 1 nM -0.45% | 8.33 nM -0.54% | 100 nM 3.16% | 833.33 nM 2.53% | 10000 nM 5.67%

COc1ccc(C2CNC(=O)C2)cc1OC1CCCC1 (stereo not given) [rolipram]
inactive: 1 nM 0.987% | 8.33 nM 0.267% | 100 nM -1.59% | 833.33 nM -0.223% | 10000 nM -5.08%

CCN(CC)CCNC(=O)c1ccccc1I
inactive: 1 nM 1.9% | 8.33 nM 1.7% | 100 nM 2.44% | 833.33 nM -2.04% | 10000 nM 2.51%
